Most compounds without a hit are left out; they make up all but 9.2% or so of the library.
ELG1 DNA repair: blocks ELG1-dependent DNA repair in HEK293T cells | HEK293T ELG1-luciferase reporter, luminescence, 16 h; DNA damage induced by 5-fluorouridine | Potency, µM (highest dose often 46.1 µM), for inactives: at the top dose activity change, negative = inhibition, most hits filed as inhibitors | hit rate 2.3% among 330,000 | AID 504467; further: on the % scale 0 is the no-effect control and ±100 the full control effect; nearly all actives have a fitted effect of over 55% in size
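5-Fluorouridine DNA damage + compound/DMSO, 2,000 cells/well, 16 h, 37 °C/5% CO2. ONE-Glo, 30 min RT, luminescence. Readout = decrease in reporter signal.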
ELG1 genotox: inducers of genotoxicity in HEK293T ELG1-luciferase cells; HEK293T ELG1-luciferase reporter, luminescence, 16 h; Potency, µM (highest dose often 46 µM), for inactives: at the top dose activity change, positive = activation, most hits filed as activators; hit rate 1.3% among 330,000; AID 504466; further: % of control where 0% means no effect; nearly all actives have a fitted effect of over 60% in size
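Cells (2,000/well) expressing the ELG1-luciferase fusion are dosed by pin tool and kept 16 hr at 37 °C, 5% CO2. Signal comes from ONE-Glo luciferase reagent after 30 min at room temperature.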
NPC1 prom act: activates the NPC1 promoter; Potency, µM (series often up to 9.22 µM), without a hit: at the highest dose activation, most hits filed as activators; hit rate 2.4% among 320,000; Huh7 NPC1 promoter luciferase reporter, 24 h; further: % of control where 0% means no effect; nearly all actives have a fitted effect of over 60% in size
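Luminescence read-out of NPC1 promoter-driven luciferase in stably transfected Huh7 cells; compounds delivered in DMSO and left 24 h at 37C, 5% CO2, qHTS titration format.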
FLuc counter: firefly luciferase modulation, counter-screen for miR-21 project | purified FLuc, Km substrates, luminescence inhibition | Potency, µM (titrated, usually from 57.5 µM), without a hit: top-dose activity change, negative = inhibition, hits mostly inhibitors | hit rate 6.9% among 360,000;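 further: plate controls were vehicle for no effect and reference inhibitor for full effect; nearly all actives have a fitted effect of over 55% in size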
Target sequence (P08659 whole entry, looked up): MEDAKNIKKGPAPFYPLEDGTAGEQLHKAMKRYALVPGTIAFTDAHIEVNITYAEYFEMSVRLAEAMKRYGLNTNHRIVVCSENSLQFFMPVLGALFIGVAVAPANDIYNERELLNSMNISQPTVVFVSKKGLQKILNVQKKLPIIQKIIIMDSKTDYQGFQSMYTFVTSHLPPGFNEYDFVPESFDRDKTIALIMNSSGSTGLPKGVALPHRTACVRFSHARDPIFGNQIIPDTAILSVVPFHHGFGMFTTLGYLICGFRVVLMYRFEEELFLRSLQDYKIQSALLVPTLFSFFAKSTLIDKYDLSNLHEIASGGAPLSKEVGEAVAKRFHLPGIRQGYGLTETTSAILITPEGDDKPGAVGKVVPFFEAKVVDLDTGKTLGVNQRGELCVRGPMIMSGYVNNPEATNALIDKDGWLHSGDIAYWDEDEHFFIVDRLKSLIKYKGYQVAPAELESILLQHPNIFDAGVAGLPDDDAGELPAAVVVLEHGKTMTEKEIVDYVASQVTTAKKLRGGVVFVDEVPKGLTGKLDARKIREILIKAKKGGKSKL
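Purified P. pyralis luciferase (10nM final) with 10uM D-luciferin and 10uM ATP (Km levels) in 50mM Tris acetate pH 7.5, 10mM Mg acetate, 0.01% Tween-20, 0.05% BSA; qHTS 6-point titration, ~60 µM downward; luminescence read.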
Rab9 prom act: activates the Rab9 promoter | Huh7 Rab9 promoter-luciferase reporter, luminescence, 24 h | Potency, µM (highest dose often 9.22 µM), for inactives: at the top dose activation, negative = inhibition, usual class: activators | hit rate 2.8% among 320,000; further: % of control where 0% means no effect; nearly all actives have a fitted effect of over 60% in size
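Rab9 promoter-driven luciferase in stably transfected Huh7 cells; 1500 cells/well rested 2 h, exposed to compound in DMSO for 24 h at 37 °C, 5% CO2. Luminescence read 10 min after adding luciferase reagent at ambient temperature.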
SMN2 splice enh: SMN2 splice variant enhancement. Potency, µM (top dose mostly 46.1 µM), for inactives: at the highest dose activity change, positive = activation, most hits filed as activators. HEK293 SMN2-luciferase splicing reporter, luminescence, 30-36 h. hit rate 2.8% among 210,000; further: % of control where 0% means no effect; nearly all actives have a fitted effect of over 55% in size
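HEK293 cells carry an SMN2 […]–luciferase reporter in which exon 7 inclusion puts luciferase in frame. Cells were plated 10-12 h before compound addition, then incubated 30-36 h at 37C. ONE-Glo luminescence was read; sodium butyrate at 4.5 mM final served as control.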
Numbers without * were called inactive; ? = inconclusive; . = not tested or not shown; [ ] = another dose, or the depositor's remark. The call rests on the fitted dose curve; in most records, active means well fitted curve in the direction sought with a large enough effect; inconclusive means small, poorly fitted or top-dose-only effect, or another doubt; inactive means no such curve, though single readings can be large; an effect the other way counts as inactive or inconclusive. Potency means the concentration at half of the fitted maximal effect.

SMILES	ELG1 DNA repair	ELG1 genotox	NPC1 prom act	FLuc counter	Rab9 prom act	SMN2 splice enh
Cn1ccsc1=NC(=O)c1ccccc1F	?	-9%	4%	-1%	21%	3%
COc1ccccc1CCNC(=O)Cn1c(=O)oc2ccccc21	1%	-8%	-7%	15µM*	4%	.
OC1CCN(c2c3c(nc4cc(-c5cccc(F)c5)nn24)CCCC3)CC1	?	0%	1%	?	8%	29%
COc1cc(/C=C2/C(=N)N3C(SC)=NSC3=NC2=O)ccc1OC(=O)c1ccco1	?	?	?	27µM*	?	.
CN(C)C=Nc1c(C(=O)c2ccccc2)sc2nccc(N(C)C)c12	?	-11%	0%	-3%	1%	-14%
CN(C(=O)Nc1ccc(Cl)cc1Cl)C1CCCC1	?	?	?	19µM*	4µM*	.
O=C(NC1CCCC1)c1cnn2c(C(F)(F)F)cc(-c3ccc4c(c3)OCO4)nc12	4.1µM*	5%	-2%	1%	-11%	-3%
c1ccn2cc(CSc3nnc4ccccn34)nc2c1	?	10µM*	3.5µM*	13µM*	1µM*	17%
O=C(O)c1coc2ccccc12	1%	-7%	-5%	2%	4%	.
Cc1ccc(-c2nn3c(C)nnc3c3ccccc23)cc1S(=O)(=O)NCc1ccco1	?	?	0%	17%	14%	13µM*
CCOc1cc(CNn2cnnc2SCC(=O)NC(C)(C)C)ccc1OCC(=O)NC(C)(C)C	?	-5%	-1%	2%	-1%	-20%
COc1ccccc1NC(=S)N(Cc1ccco1)Cc1cc2cc(C)c(C)cc2[nH]c1=O	?	7%	-21%	7%	-20%	-25%
CCCc1cc2c(=O)n(NC(=O)c3nn(C)cc3[N+](=O)[O-])c(C)nc2s1	-9%	0%	0%	5%	2%	16%
CN=C(C)/C(C(=O)OC)=C(/O)c1ccc(Cl)cc1Cl	0%	-2%	2%	-1%	-1%	.
CCOC(=O)C1=C(CC)Nc2ccccc2N=C1NC(=O)c1cc(C)on1	-8%	-4%	-6%	6%	3%	.
CCc1cc(C(=O)Nc2ccccc2)cs1	?	?	-9%	-17%[2.3 µM]	2.2µM*	35%
COc1ccc(OC)c(NC(=O)C2CCCCC2)c1	2%	1%	-3%	-8%	-10%	5%
Cc1ccc(NC(=O)c2ccc(CSc3nnc(-c4ccncc4)n3C)cc2)cc1	14%	18%	17%	1.9µM*	29%	27%
Cc1cc(C)cc(C(=O)O/N=C(\N)c2ccc(Br)cc2)c1	21%	1%	?	-20%	?	15%
CCOc1cc(/C=N/NC(=O)c2nn(C)cc2Br)ccc1OCc1ccccc1	18µM*	0%	-1%	?	-3%	-20%
O=C(COc1ccccc1Cl)N1CCc2ccccc21	?	9.2µM*	2µM*	6.7µM*	1.3µM*	.
COc1c2c(cc3c1C(CC(=O)c1c(O)c(OC)c4occc4c1OC)[N+](C)(C)CC3)OCO2 (stereo not given)	.	.	.	.	.	3%
COc1ccc(-c2cc(=O)c(C(=O)c3ccc(C)cc3)n[nH]2)cc1	-5%	-5%	4%	?	3%	-6%
CCn1cc([N+](=O)[O-])c(C(=O)Nc2ccc3c(c2)OCCO3)n1	?	?	?	19µM*	?	?
CCc1ccc(-c2cc3c(N4CCN(c5ccccc5)CC4)nccn3n2)cc1	.	.	.	19µM*	.	14µM*
SMILES	ELG1 DNA repair	ELG1 genotox	NPC1 prom act	FLuc counter	Rab9 prom act	SMN2 splice enh
C/C=C\C=C\C(=O)Nc1cccc(C2=NOC3(C2)C[C@H](C(N)=O)N(C(=O)c2ccccc2C(=O)c2ccccc2)C3)c1 (stereo not given in full)	?	-2%	3%	21µM*	-5%	.
C/C=C\C=C/C(=O)Nc1cccc(C2=NOC3(C2)C[C@@H](C(N)=O)N(C(=O)c2ccccc2)C3)c1 (stereo not given in full)	23%	5%	3%	17µM*	21%	.
C(=N\Nc1nc2ccccc2[nH]1)/c1ccc2c(c1)OCCO2	?	?	?	0.76µM*	1.4µM*	.
CC(=O)N1N=C(c2ccc(C)cc2)OC1c1ccc(C)cc1 (stereo not given)	?	18µM*	?	17µM*	?	26%
CC(C)Oc1ccccc1C1CC(=O)Nc2cc3c(cc21)OCCO3 (stereo not given)	?	-3%	-15%	0%	-20%	-48%
C=CCn1c(SCC(=O)Nc2sc(C)c(C)c2C(=O)OCC)nnc1-c1sc(N)nc1C	5.8µM*	-10%	-2%	-2%	-5%	.
Fc1ccc(-c2cc(C(F)(F)F)nc(NCc3cccs3)n2)cc1	-12%	1%	0%	-2%	-15%	-30%
CCc1c(C)nn(C(=O)/C(C#N)=C\N(C)C)c1C	10%	-1%	-4%	-1%	-4%	2%
O=C(Nc1nc2ccccc2s1)c1ccc(Cl)s1	?	1.2µM*	1µM*	1.9µM*	?	6.3µM*
COc1ccc(CNc2cccc3[nH]c(C(F)(F)F)nc23)cc1OC	26µM*	-7%	-2%	-5%	1%	.
COC(=O)Cc1ccc(NC(=S)N2CCCCC2C)cc1 (stereo not given)	?	10%	10%	4.8µM*	18%	6%
N#C/C(=C\c1cccc(Br)c1)C(=O)N1CCCCC1	?	-16%	-4%	?	0%	.
CCNC(=S)NNC(=O)c1cc(-c2cc(C)ccc2C)nc2ccccc12	1%	-4%	-5%	19µM*	-1%	-18%
Oc1ccc(Nc2nc3ccccc3n3cnnc23)cc1	.	.	.	?	.	-4%
Cc1nc(-c2ccc3c(c2)CCC(=O)N3)cs1	?	?	?	17µM*	?	.
CSc1ccccc1NC(=O)c1c(Br)cnn1C	-8%	2%	0%	2%	18%	-15%
COc1ccc(-c2nsc(NC(=O)c3oc4ccccc4c3C)n2)cc1	.	.	.	?	.	29%
O=C(COC(=O)c1cccc([N+](=O)[O-])c1)c1ccc2c(c1)OCO2	?	21µM*	3.5µM*	2.7µM*	2.5µM*	.
N#CC(C#N)=c1ccc2c(c1)N1C3=C(CCCC3)CC3CCCCC31N=2 (stereo not given)	-11%	-8%	-5%	12µM*	1%	-108%
Cc1ccc(CONC(=O)c2ccc(Cl)cc2)cc1	?	?	0%	?	?	.
O=C(COC(=O)c1cccc(-n2cnnn2)c1)c1ccc(Br)cc1	?	?	?	6.7µM*	?	.
CN(C)c1ccc(/C=N/n2ncc3ccccc32)cc1	?	?	24%	11µM*	?	8.9µM*
